The target of experiment [1] is Mitogen-activated protein kinase 10 (Homo sapiens) (UniProt P53779). The note with it: at 10 µM.
Experiment [2] concerns the target Vascular endothelial growth factor receptor 2 (Homo sapiens) (UniProt P35968). Conditions: at 1 µM.
Experiment [3] has the same target. The note with it: at 10 µM.
Experiment [4] addresses LIM domain kinase 1 (Homo sapiens) (UniProt P53667). Conditions: at 1 µM.
The target is the same in experiment [5]. Conditions: at 10 µM.
The target of experiment [6] is T1, Serine/threonine-protein kinase STK11 (Homo sapiens) (UniProt Q15831).
T1 sequence (whole entry): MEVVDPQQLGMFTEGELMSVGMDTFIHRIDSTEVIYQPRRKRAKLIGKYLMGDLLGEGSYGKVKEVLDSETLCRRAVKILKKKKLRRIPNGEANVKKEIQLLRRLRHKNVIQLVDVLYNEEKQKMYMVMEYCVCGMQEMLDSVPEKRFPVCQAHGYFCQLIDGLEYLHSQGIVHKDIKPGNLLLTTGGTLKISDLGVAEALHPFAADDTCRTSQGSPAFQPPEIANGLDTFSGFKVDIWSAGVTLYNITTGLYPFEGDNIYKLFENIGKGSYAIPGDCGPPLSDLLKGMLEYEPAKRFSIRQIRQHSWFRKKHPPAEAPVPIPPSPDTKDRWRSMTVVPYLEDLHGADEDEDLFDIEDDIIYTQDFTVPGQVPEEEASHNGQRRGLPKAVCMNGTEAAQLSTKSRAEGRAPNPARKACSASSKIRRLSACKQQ
Conditions: at 1 µM.

Experiment [7] deals with Serine/threonine-protein kinase 10 (Homo sapiens) (UniProt O94804). Conditions: at 1 µM.
For experiment [8] the target is unchanged. The note with it: at 10 µM.
The target of experiment [9] is Tyrosine-protein kinase Lyn (Homo sapiens) (UniProt P07948). Conditions: at 1 µM.
Experiment [10] has the same target. The note with it: at 10 µM.
The target in experiment [11] is Mitogen-activated protein kinase 3 (Homo sapiens) (UniProt P27361). The note with it: at 1 µM.
Experiment [12] has the same target. The note with it: at 10 µM.
Experiment [13] has as its target MAP kinase-activated protein kinase 2 (Homo sapiens) (UniProt P49137). The note with it: at 1 µM.
Experiment [14] addresses T1, Serine/threonine-protein kinase STK11 (Homo sapiens). The note with it: at 10 µM.
Experiment [15] has as its target Tyrosine-protein kinase Lck (Homo sapiens) (UniProt P06239). The note with it: at 10 µM.
Experiment [16] has the same target. The note with it: at 1 µM.
Experiment [17] has the same target. The note with it: at 10 µM. The source holds these as a separate data set.
Experiment [18] has as its target Mitogen-activated protein kinase 1 (Homo sapiens) (UniProt P28482). Conditions: at 10 µM.
Experiment [19] addresses Tyrosine-protein kinase Lck (Homo sapiens) (UniProt P06239). Conditions: at 1 µM. The source holds these as a separate data set.
Experiment [20] has as its target Mitogen-activated protein kinase 1 (Homo sapiens) (UniProt P28482). Conditions: at 1 µM.

Chain of Tyrosine-protein kinase Lck (Homo sapiens) (P06239 2-509 limits assumed): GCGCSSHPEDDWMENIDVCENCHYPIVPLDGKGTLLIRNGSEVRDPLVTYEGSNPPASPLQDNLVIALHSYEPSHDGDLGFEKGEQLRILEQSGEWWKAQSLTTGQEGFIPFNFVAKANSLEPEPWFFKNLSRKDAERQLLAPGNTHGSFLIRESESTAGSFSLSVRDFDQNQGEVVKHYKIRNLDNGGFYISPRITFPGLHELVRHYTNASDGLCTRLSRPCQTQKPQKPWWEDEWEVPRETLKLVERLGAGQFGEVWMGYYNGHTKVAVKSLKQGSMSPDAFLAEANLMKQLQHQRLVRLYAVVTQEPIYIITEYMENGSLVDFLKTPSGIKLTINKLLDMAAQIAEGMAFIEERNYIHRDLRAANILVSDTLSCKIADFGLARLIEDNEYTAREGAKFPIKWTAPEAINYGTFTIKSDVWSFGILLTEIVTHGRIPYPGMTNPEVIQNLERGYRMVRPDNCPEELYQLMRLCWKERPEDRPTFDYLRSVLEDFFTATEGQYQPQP
Chain of Serine/threonine-protein kinase 10 (Homo sapiens) (O94804 whole entry, looked up): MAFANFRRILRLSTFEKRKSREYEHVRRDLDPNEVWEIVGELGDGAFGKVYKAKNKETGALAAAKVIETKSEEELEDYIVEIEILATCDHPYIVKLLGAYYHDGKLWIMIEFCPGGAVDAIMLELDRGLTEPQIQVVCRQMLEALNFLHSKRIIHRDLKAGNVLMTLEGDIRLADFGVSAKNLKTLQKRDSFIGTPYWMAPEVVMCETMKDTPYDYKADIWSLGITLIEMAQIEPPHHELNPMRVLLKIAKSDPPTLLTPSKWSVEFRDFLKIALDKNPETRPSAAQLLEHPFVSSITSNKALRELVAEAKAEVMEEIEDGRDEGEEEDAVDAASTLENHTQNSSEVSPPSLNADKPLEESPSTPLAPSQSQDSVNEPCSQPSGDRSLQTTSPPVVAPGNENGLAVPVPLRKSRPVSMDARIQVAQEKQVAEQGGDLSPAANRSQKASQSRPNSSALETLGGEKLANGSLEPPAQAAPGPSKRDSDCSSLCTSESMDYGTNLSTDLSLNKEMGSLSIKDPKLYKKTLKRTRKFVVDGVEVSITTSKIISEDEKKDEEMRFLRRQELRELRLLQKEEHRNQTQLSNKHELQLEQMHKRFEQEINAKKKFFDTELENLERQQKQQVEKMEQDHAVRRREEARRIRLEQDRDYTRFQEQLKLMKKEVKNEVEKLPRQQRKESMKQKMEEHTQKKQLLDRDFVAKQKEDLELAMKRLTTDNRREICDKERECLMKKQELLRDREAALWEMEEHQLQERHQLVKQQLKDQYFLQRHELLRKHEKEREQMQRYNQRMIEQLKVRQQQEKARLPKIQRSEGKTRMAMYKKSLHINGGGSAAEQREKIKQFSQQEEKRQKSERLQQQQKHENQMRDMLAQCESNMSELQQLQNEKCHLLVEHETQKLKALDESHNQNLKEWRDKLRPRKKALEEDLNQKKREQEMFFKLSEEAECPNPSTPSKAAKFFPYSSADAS
Chain of LIM domain kinase 1 (Homo sapiens) (P53667 whole entry, looked up, the tested form may be a part): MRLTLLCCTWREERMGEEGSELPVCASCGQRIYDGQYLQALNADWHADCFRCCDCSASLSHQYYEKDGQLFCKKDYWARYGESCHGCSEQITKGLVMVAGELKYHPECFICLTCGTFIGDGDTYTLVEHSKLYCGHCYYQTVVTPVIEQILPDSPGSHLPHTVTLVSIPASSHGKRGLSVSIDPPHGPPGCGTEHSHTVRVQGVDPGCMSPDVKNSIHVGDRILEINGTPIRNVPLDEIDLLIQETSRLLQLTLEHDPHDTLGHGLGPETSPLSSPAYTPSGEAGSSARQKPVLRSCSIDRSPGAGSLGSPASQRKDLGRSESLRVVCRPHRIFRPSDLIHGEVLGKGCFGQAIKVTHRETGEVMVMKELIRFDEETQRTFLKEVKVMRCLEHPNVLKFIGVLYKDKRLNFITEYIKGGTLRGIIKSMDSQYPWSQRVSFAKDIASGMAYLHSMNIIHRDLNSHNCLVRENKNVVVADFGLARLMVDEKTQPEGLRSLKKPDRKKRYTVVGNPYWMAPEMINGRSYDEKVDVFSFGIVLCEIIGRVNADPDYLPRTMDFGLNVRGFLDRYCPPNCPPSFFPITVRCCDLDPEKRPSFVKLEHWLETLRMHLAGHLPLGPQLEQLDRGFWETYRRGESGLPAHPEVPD
Chain of MAP kinase-activated protein kinase 2 (Homo sapiens) (P49137 whole entry, looked up): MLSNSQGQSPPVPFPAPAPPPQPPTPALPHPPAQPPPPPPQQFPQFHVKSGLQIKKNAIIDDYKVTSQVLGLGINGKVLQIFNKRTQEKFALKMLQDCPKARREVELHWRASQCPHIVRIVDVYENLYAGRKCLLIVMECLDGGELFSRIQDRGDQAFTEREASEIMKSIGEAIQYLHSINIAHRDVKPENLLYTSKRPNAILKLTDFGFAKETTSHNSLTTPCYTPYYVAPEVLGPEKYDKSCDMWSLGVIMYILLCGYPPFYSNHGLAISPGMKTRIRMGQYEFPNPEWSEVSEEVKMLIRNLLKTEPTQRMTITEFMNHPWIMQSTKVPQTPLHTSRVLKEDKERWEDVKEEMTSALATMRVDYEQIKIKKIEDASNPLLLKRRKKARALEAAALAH
Chain of Tyrosine-protein kinase Lyn (Homo sapiens) (P07948 2-512 limits assumed): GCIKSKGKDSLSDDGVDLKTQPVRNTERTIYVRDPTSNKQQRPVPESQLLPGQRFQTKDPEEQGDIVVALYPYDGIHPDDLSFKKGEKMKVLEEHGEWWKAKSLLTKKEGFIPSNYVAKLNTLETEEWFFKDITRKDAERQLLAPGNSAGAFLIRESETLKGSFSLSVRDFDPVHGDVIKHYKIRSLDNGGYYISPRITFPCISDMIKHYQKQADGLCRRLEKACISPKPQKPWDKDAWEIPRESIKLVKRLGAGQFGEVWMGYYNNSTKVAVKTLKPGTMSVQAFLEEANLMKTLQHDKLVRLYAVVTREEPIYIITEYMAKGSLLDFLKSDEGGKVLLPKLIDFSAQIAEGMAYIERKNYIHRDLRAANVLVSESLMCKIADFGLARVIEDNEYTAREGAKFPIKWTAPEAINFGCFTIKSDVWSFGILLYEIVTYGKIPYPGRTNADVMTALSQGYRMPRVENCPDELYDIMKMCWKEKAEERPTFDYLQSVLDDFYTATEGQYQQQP
Chain of Mitogen-activated protein kinase 10 (Homo sapiens) (P53779 whole entry): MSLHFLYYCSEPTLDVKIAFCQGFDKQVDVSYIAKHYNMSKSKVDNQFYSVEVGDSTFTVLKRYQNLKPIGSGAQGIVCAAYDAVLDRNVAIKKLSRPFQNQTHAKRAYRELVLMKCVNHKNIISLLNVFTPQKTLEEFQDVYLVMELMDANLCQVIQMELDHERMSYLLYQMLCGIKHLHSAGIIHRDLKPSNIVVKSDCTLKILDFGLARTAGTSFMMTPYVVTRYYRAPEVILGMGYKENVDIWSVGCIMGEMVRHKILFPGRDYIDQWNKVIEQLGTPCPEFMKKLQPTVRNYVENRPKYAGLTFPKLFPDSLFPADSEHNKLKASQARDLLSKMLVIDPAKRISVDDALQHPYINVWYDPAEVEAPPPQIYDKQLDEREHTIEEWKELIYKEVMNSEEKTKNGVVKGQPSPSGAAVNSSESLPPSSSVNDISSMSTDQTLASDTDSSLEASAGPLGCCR
Chain of Mitogen-activated protein kinase 3 (Homo sapiens) (P27361 whole entry): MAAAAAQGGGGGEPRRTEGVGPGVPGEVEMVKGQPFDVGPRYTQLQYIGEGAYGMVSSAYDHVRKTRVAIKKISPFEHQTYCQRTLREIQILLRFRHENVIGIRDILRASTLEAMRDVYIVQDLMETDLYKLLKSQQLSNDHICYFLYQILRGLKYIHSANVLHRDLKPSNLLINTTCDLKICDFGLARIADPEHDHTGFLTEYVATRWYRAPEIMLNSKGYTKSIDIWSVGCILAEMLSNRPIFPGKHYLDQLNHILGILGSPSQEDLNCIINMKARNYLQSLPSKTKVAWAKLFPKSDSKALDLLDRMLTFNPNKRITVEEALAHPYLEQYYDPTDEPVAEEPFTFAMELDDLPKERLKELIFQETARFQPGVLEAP
Chain of Mitogen-activated protein kinase 1 (Homo sapiens) (P28482 whole entry): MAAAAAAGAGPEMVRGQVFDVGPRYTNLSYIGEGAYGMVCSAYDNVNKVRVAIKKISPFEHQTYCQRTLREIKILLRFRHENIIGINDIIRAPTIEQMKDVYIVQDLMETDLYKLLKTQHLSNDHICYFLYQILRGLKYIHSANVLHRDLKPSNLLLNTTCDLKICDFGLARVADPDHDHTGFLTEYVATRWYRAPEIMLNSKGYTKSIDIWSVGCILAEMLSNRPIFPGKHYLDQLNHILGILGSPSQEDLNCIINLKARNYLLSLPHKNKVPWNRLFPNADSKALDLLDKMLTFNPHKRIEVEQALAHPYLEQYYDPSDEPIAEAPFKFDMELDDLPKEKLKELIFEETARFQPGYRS

In the case of `CC(=O)c1ccc(N2CCOCC2)cc1O`, the residual activity in experiment [1] is 85%; in experiment [2], 106%; in experiment [3], 91%; in experiment [4] it was 104%; in [5] it was 83%; in experiment [6] it was 97%. For the same molecule, the residual activity in experiment [7] is 102%; in experiment [8] it was 90%; in [9], 105%; in [10], 98%; in experiment [11], 91%; in [12], 89%. The residual activity in [13] amounted to 100%.

With `Cn1nc2c3c(cccc31)C(=O)c1ccccc1-2`, the residual activity was 9% in experiment [1]; 84% in experiment [2]; 45% in experiment [3]; 86% in experiment [4]; 80% in experiment [5]; 102% in experiment [6]. Besides, the residual activity worked out at 84% in experiment [14]; 73% in experiment [7]; 68% in [8]; 93% in experiment [15]; 106% in experiment [16]; 86% in experiment [17]. In addition, the residual activity in experiment [9] came to 89%; in experiment [10], 50%; in experiment [11], 83%; in experiment [12], 96%; in experiment [18], 97%; in [13], 77%.

With `c1ccc2c(-c3ccncc3)c[nH]c2c1`, the residual activity amounted to 100% in [2]; 78% in experiment [3]; 98% in [4]; 64% in [5]; 100% in [6]; 90% in experiment [14]. Moreover, the residual activity is 86% in experiment [7]; 54% in experiment [8]; 102% in [19]; 79% in experiment [15]; 94% in experiment [16]; 101% in experiment [17]. Also, the residual activity in experiment [9] amounted to 105%; in [10], 91%; in experiment [11], 77%; in [12] it was 87%; in experiment [20], 101%; in experiment [18], 99%. Moreover, the residual activity in experiment [13] was 90%.

On to `O=C1Nc2ccccc2/C1=C1/Nc2ccccc2/C1=N\OCCC(O)CO` (stereo not drawn), for which the residual activity in experiment [1] came to 20%; in experiment [2], 3%; in experiment [3] it was 1%; in [4], 42%; in [5], 33%; in experiment [6], 30%. Further, the residual activity in experiment [14] is 3%; in [7], 62%; in experiment [8] it was 70%; in experiment [19] it was 4%; in experiment [15], 5%; in [16], 5%. Moreover, the residual activity is 8% in experiment [17]; 4% in [9]; -1% in experiment [10]; 108% in experiment [20]; 78% in experiment [13].

With `N#Cc1cnc2cnc(NCc3cccnc3)cc2c1Nc1ccc(F)c(Cl)c1`, the residual activity in [1] was 80%; in experiment [3] it was 76%; in experiment [4], 42%; in [5], 27%; in experiment [7], 96%; in experiment [8] it was 93%. Also, the residual activity in experiment [19] was 68%; in experiment [15] it was 20%; in experiment [16] it was 14%; in experiment [17] it was 7%; in experiment [10], 1%; in experiment [12] it was 75%. In addition, the residual activity in [13] worked out at 51%.

In the case of `N#CCCc1ccc2c(c1)-c1[nH]c3ccc([N+](=O)[O-])cc3c1CC(=O)N2`, the residual activity stood at 43% in experiment [1]; 30% in [2]; 13% in experiment [3]; 57% in [7]; 58% in [8]; 14% in experiment [19]. Moreover, the residual activity in experiment [15] amounted to 13%; in experiment [16], 24%; in [17] it was 23%; in [9], 5%; in experiment [10], 0%; in [11], 58%. For the same molecule, the figures for the residual activity in experiment [12], in experiment [18] and in experiment [13] were 34%, 51% and 57%, respectively.

Turning to `Oc1ccc(-c2nc(-c3ccc(F)cc3)c(-c3ccncc3)[nH]2)cc1`, the residual activity in experiment [1] is -2%; in [2] it was 98%; in experiment [3] it was 49%; in experiment [4], 101%; in experiment [5], 69%; in experiment [6] it was 108%. The residual activity in experiment [14] came out at 99%; in experiment [7], 92%; in [8], 59%; in experiment [19], 61%; in experiment [15], 45%; in [16] it was 80%. The residual activity in experiment [17] is 26%; in [9] it was 66%; in [10], 11%; in experiment [11], 123%; in experiment [12], 93%; in experiment [20] it was 113%. Moreover, the residual activity in experiment [18] is 98%; in [13], 87%.

Regarding `N#C/C(=C(\N)Sc1ccc(N)cc1)c1ccccc1C(F)(F)F`, the residual activity in experiment [1] worked out at 83%; in experiment [2], 97%; in [3], 97%; in experiment [4] it was 91%; in [5], 85%; in [6], 105%. For the same molecule, the residual activity in experiment [14] was determined as 93%; in [7], 69%; in experiment [8], 83%; in experiment [19], 83%; in [15] it was 103%; in [16], 110%. The residual activity was 74% in experiment [17]; 65% in [9]; 67% in experiment [10]; 95% in [11]; 114% in experiment [12]; 104% in experiment [20]. Also, the results for the residual activity in experiment [18] and in [13] were 90% and 70%, respectively.

For `C[C@@H](N)[C@H]1CC[C@H](C(=O)Nc2ccncc2)CC1`, the residual activity in experiment [1] came to 86%; in [2] it was 113%; in [3] it was 108%; in [5] it was 89%; in [6], 97%; in [14], 96%. Also, the residual activity in experiment [8] is 59%; in [9], 99%; in [10], 100%; in experiment [11] it was 113%; in experiment [12], 109%; in experiment [20] it was 102%. In addition, the residual activity in [18] was 105%.

`Nc1nc(Nc2ccc(S(N)(=O)=O)cc2)nn1C(=S)Nc1c(F)cccc1F`: the residual activity in [1] came to 3%; in experiment [2], 0%; in experiment [3], 0%; in experiment [4] it was 5%; in experiment [5], 2%; in experiment [6] it was 87%. Besides, the residual activity in [14] amounted to 41%; in [7], 0%; in [8] it was 0%; in experiment [19], 4%; in [15], 16%; in experiment [16], 8%. The residual activity was 18% in experiment [17]; 6% in experiment [9]; 1% in experiment [10]; 29% in experiment [11]; 3% in experiment [12]; 49% in experiment [20]. Further, the residual activity in [18] was 3%; in experiment [13] it was 44%.

For the molecule `N#CC(C#N)=C(N)/C(C#N)=C/c1ccc(O)cc1`, the residual activity in experiment [1] amounted to 88%; in [3] it was 92%; in experiment [7], 98%; in experiment [8], 96%; in experiment [9], 93%; in experiment [10] it was 70%. The residual activity in [20] is 118%; in experiment [13] it was 94%.

`CN(C)CCCn1cc(C2=C(c3c[nH]c4ccccc34)C(=O)NC2=O)c2ccccc21`: the residual activity in experiment [1] is 101%; in experiment [2] it was 61%; in experiment [3], 14%; in experiment [4], 117%; in [5] it was 73%; in experiment [6], 105%. Further, the residual activity worked out at 102% in experiment [14]; 33% in experiment [7]; 15% in experiment [8]; 109% in experiment [19]; 49% in experiment [15]; 80% in experiment [16]. For the same molecule, the residual activity in [17] was determined as 43%; in [9], 79%; in experiment [10], 22%; in [13], 108%.

Take `CNc1cc2c(Nc3cccc(Br)c3)ncnc2cn1`: the residual activity stood at 60% in experiment [1]; 85% in experiment [2]; 40% in experiment [3]; 102% in experiment [4]; 43% in experiment [5]; 99% in experiment [6]. In addition, the residual activity in [14] turned out to be 95%; in experiment [7], 27%; in experiment [8], 10%; in experiment [19], 87%; in experiment [15] it was 19%; in experiment [16], 73%. Moreover, the residual activity in experiment [17] amounted to 79%; in experiment [9], 10%; in [10], 5%; in experiment [11], 86%; in experiment [12] it was 95%; in [20], 102%. The residual activity was 96% in [18] and 119% in experiment [13].

With `Cc1cncc2cccc(S(=O)(=O)N3CCCN(C(=O)CN)C[C@H]3C)c12`, the residual activity in experiment [1] amounted to 124%; in experiment [2] it was 99%; in experiment [3], 74%; in experiment [4] it was 92%; in experiment [5], 51%; in [6] it was 91%. Further, the residual activity turned out to be 69% in [14]; 54% in [7]; 21% in [8]; 97% in experiment [19]; 68% in experiment [15]; 84% in [16]. The residual activity worked out at 78% in experiment [17]; 82% in experiment [9]; 46% in experiment [10]; 79% in experiment [11]; 86% in experiment [12]; 88% in [13].

As for `Cc1cc(Nc2nc(-c3ccccc3)nc3ccccc23)n[nH]1`, the residual activity in [1] worked out at 12%; in experiment [2] it was 5%; in experiment [3] it was 1%; in experiment [4] it was 51%; in [5] it was 18%; in experiment [14], 71%. The residual activity in [7] came to 50%; in experiment [8], 10%; in [19], 23%; in [15] it was 6%; in experiment [16], 36%; in experiment [17] it was 13%. Also, the values for the residual activity in [9], in [10] and in [20] were 9%, 4% and 106%, respectively.

For the molecule `COc1cc2ncnc(Nc3ccc(Oc4ccccc4)cc3)c2cc1OC`, the residual activity in experiment [1] is 148%; in experiment [2] it was 49%; in experiment [3], 7%; in experiment [4], 78%; in [5] it was 34%; in [6] it was 102%. The residual activity in experiment [14] is 93%; in [19], 0%; in experiment [15], -1%; in experiment [16], -2%; in [17], 0%; in [9], 1%. Besides, the residual activity worked out at 1% in [10]; 83% in [11]; 113% in experiment [12]; 96% in [20]; 94% in experiment [18]; 95% in [13].

The values above are taken from ChEMBL document CHEMBL2218924, “A broad activity screen in support of a chemogenomic map for kinase signalling research and drug discovery” (Biochem J, 2013).
